# From PubChem BioAssay
# The full list was thinned out, with hits kept by preference.
# Dicer processing – blocks human Dicer maturation of pre-miR-21; 47,000 tested, 6% active; z-score at 25 µM; cat-ELCCA pre-miR-21 Dicer processing, chemiluminescence; hits give high values; Q9UPY3; in the data active = z-score above about 3, passing the limit was not always enough;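 note: plate controls were vehicle for no effect and no enzyme for full effect; higher signal means more uncleaved substrate so more Dicer inhibition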
# An asterisk follows results filed as active.
SMILES,Dicer processing
Cc1ccc(C(=O)CC2(O)C(=O)N(Cc3ccc(Cl)cc3)c3ccccc32)cc1 (stereo unspecified),2.7
CN=C(Nc1cccc(Cl)c1)SC,1
c1ccc(-c2cc3ccccn3c2)cc1,0.48
COc1ccc(Nc2cc(-c3ccccc3)nc3ncnn23)c(OC)c1,3.7*
Cc1oc2cc(O)ccc2c(=O)c1Oc1ccccc1Br,3.5*
COc1ccc(OCCCN2CCCCC2)cc1,0.21
NN1CC(=O)N(c2cccc(C(F)(F)F)c2)CC1=O,1.2
COc1ccc(CCNC(=S)NN)cc1OC,-0.25
Cc1c(C)c(C)c(S(=O)(=O)Oc2cc(Cl)cc(Cl)c2)c(C)c1C,-0.02
Cc1nn(-c2ccccc2)c2c1C1=C(C(=O)CC(C)(C)C1)C(c1ccc(N(C)C)cc1)N2 (stereo unspecified),3.4*
Cc1cc(NC(=O)c2ccc3c(c2)OCCO3)no1,4.2*
Cc1ccnc(NC(c2cc(C)ccc2O)c2ccc3cccnc3c2O)c1 (stereo unspecified),11*
CC1=CC(C)C2COC(c3ccc4c(c3)OCO4)C1C2C (stereo unspecified),4*
COc1ccccc1C1C(C(=O)OCC2CCCO2)=C(C)NC2=C1C(=O)CC(C)(C)C2 (stereo unspecified),0.12
CCOC(=O)c1c(C)n(-c2ccccc2)c2ccc(OC(C)=O)cc12,1.4
CC(C)N(C(=O)CN(C#N)c1nc(N(C)C)nc(N(C)C)n1)c1ccccc1,5.2*
CCc1ccc(-n2nnnc2/C=C/N(C)C)cc1,1.7
CC1CN(C(=O)c2cc3n(n2)C(C(F)(F)F)CC(c2ccco2)N3)CC(C)O1 (stereo unspecified),1.7
O=C1SC(Nc2ccc(F)cc2)C(=O)N1c1ccccc1 (stereo unspecified),1.9
CN(C)/C=C(\C#N)S(=O)(=O)c1cccs1,-1.8
CCOC(=O)NC(=O)c1cn(Cc2cccs2)c(=O)[nH]c1=O,-2.1
O=S1(=O)Cc2snnc2-c2cc(Cl)ccc21,1.2
O=C1c2oc3ccccc3c(=O)c2C(c2ccc(O)cc2)N1c1nncs1 (stereo unspecified),-1.4
COc1cc(C2Nc3ccccc3NC3=C2C(=O)CC(c2ccc4c(c2)OCO4)C3)ccc1OC(C)=O (stereo unspecified),1.4
C=CCOc1c(Cl)cc(C2C(C(=O)OC)=C(C)NC3=C2C(=O)c2ccccc23)cc1OC (stereo unspecified),0.02
SMILES,Dicer processing
N/C(=N/OC(=O)Nc1ccc(Cl)cc1)c1csc([N+](=O)[O-])c1,5*
CCOC(=O)C1=NN(c2ccc([N+](=O)[O-])cc2)C(C(=O)OCC)=NN1c1ccc([N+](=O)[O-])cc1,-0.75
CC(Sc1nnc2sc3ccccc3n12)C(=O)O (stereo unspecified),0.44
Clc1cc2nc3c(nc2cc1Cl)CCCC3,0.98
Cc1nc(-c2ccc(NS(=O)(=O)c3ccc(Cl)cc3)cc2)cs1,5.9*
Cc1cc(C(=O)NNC(N)=S)nn1C,0.51
Cn1nc(-c2ccc(Cl)cc2)cc1NS(=O)(=O)c1ccc(F)cc1,0.12
CCc1cccc(CC)c1N(C)C(=O)c1cnccc1C(F)(F)F,-0.84
Cn1c2c(c(=O)n(C)c1=O)C(c1ccc(O)cc1)C1C(=O)c3ccccc3C1=N2 (stereo unspecified),-0.21
CC1(C)CC(=O)C2=C(C1)Nc1ccccc1NC2c1cccc(Br)c1 (stereo unspecified),3.5*
COc1cccc(C2c3c(oc4ccccc4c3=O)C(=O)N2c2nc(C)c(C)s2)c1 (stereo unspecified),-0.12
CCCCCOc1cccc(C2c3c(oc4ccccc4c3=O)C(=O)N2c2nccs2)c1 (stereo unspecified),-0.96
Clc1ccc(SC2CN(C(c3ccccc3)c3ccccc3)C2)cc1,-2
CCn1cc(C(=O)O)c(=O)c2cnc(N3CCN(C(=O)Nc4ccccc4)CC3)nc21,-0.82
COCCCn1c(=S)[nH]c2cc(Cl)ccc2c1=O,-10
O=S(=O)(Nc1ccc(F)c(Cl)c1)c1cc(Br)c(Br)s1,0.26
O=C(O)c1ncc(C(F)(F)F)cc1Cl,1.2
Cc1nc(N=Nc2ccc(C(=O)O)cc2)c(COP(=O)(O)O)c(C=O)c1O,-1.7
CCOC(=O)C1=C(C)NC2=C(C(=O)CCC2)C1c1cccc(Br)c1 (stereo unspecified),-0.86
C=CCNC(=S)N(CCC#N)C1CCCCC1,-1.2
Cc1ccnc(NS(=O)(=O)c2ccc(N)cc2)c1,1.9
Cc1ccc(-c2nnc3c4cnn(-c5ccccc5)c4ncn23)cc1,0.47
Nc1c(-c2nc(-c3ccccc3)cs2)c2ccccn2c1C(=O)c1cccs1,0.81
COC(=S)Nc1ccc(C(C)C)cc1,-0.07
Cn1c(=O)c2c(nc(N/N=C/c3ccc(O)cc3)n2Cc2c(Cl)cccc2Cl)n(C)c1=O,4.8
SMILES,Dicer processing
CC1(C)OC(=O)c2ccccc2-c2ccccc21,0.83
O=C(Nc1nc2ccccc2n1CCN1CCCCC1)C1CCCCC1,-4.1
O=C(Nc1ccccc1S(=O)(=O)Cc1cccc(C(F)(F)F)c1)c1ccc(Cl)cc1,1.8
NN=C1c2cc(Br)ccc2-c2ccc(Br)cc21,0.31
CC1(C)CC(=O)C2=C(C1)Nc1ccccc1NC2c1cccs1 (stereo unspecified),0.88
Cc1ccc(-n2c(=O)[nH]c3sc4c(c3c2=O)CCC(C)C4)cc1 (stereo unspecified),0.52
O=S(=O)(Nc1ncccc1OCc1ccc(Cl)c(Cl)c1)c1ccc(Cl)cc1,0.8
COc1ccc(S(=O)(=O)N(C(=O)C(C)C)c2ccc3oc(=O)sc3c2)cc1OC,0.67
O=C(NC(=S)N1CCc2ccccc21)c1cncc(C#Cc2ccccc2)c1,3.8*
Cc1ccc([N+](=O)[O-])c(C)c1Nc1ccccc1C(=O)O,-0.91
O=C(O)c1ccc2nc(CCc3ccccc3)[nH]c2c1,-0.38
CCOC(=O)CSc1nc(C)c2cc(OC)ccc2n1,3.6*
CN(C)CCNC(=O)COc1cc(-c2ccccc2)nc2ccccc12,-0.32
Cn1c(=O)c2c(nc(NCc3cccnc3)n2Cc2ccccc2F)n(C)c1=O,1.8
c1ccc2sc(SCCCCSc3nc4ccccc4s3)nc2c1,-1.4
CC1=C(C)CC2C(=O)N(c3ccc(N(C)C)cc3)C(=O)C2C1 (stereo unspecified),0.61
Cc1nnc(N2C(=O)C(=O)/C(=C(/O)c3ccc(F)cc3)C2c2ccc(Cl)cc2)s1 (stereo unspecified),2
OC(CN1CCN(Cc2ccc3c(c2)OCO3)CC1)Oc1ccc(C(F)(F)F)cc1 (stereo unspecified),-2.7
N#Cc1c(-c2ccc(Cl)cc2)cc(-c2ccccc2)[nH]c1=S,3.8*
CCCOc1ccc(N2C(=O)CC(N3CCN(C(=O)OCC)CC3)C2=O)cc1 (stereo unspecified),-0.91
Cc1nccc(-c2cccc(N/N=C(\C#N)C(=O)c3ccc(Cl)cc3)c2)n1,2.6
COc1ccc(OC)c(CNc2nc3ccccc3n2CCN2CCOCC2)c1,5.1*
CCOc1cccc(C2c3c(oc4ccccc4c3=O)C(=O)N2c2ccccn2)c1 (stereo unspecified),5.9*
COc1ccc(CN2CCC(N3CCCCC3)CC2)cc1OC,0.7
Cc1cc2oc(=O)sc2cc1NS(=O)(=O)c1cccc2cccnc12,-3.6
SMILES,Dicer processing
Clc1ccc(-c2cn3cc(Cc4ccccc4)sc3n2)cc1,2.4
CCOC(=O)c1sc(NC(=O)c2sc3ccccc3c2Cl)nc1C,-0.51
Cn1cnc([N+](=O)[O-])c1N1CCC(C(N)=O)CC1,-1.6
Nc1nc2ccc(Cc3nc4ccccc4o3)cc2s1,-0.46
O=S(=O)(c1cccc2nsnc12)N1CCN(C(c2ccccc2)c2ccccc2)CC1,-0.65
CCN(CC)CCn1c(-c2ccc(OC)cc2)nc(=S)c2c1CC(C)(C)OC2,0.56
N#CC1=C2N=C(N)c3ccccc3N2C2=C(C(=O)CCC2)C1c1ccc(F)cc1 (stereo unspecified),0.21
O=C1CC(N2CCN(c3ccccc3)CC2)C=C1Nc1ccccc1 (stereo unspecified),4*
Cc1ccc2ccc(C(Nc3ccccn3)c3ccc(Cl)cc3)c(O)c2n1 (stereo unspecified),4.8*
COc1ccc(OCC2c3cc(OC)c(OC)cc3CCN2C(=O)c2cccc(Cl)c2)cc1 (stereo unspecified),-0.98
O=C1CSC(c2ccc(Cl)c(Cl)c2)N1c1ccc(F)cc1 (stereo unspecified),-0.36
O=C1/C(=C/c2ccc3c(c2)OCO3)CCCc2ccccc21,-1.7
Oc1ccc2ccccc2c1C1Nc2cccc3cccc1c23 (stereo unspecified),-2.6
